CHX counter – counter-screen hit for Shiga toxin inhibitors, cycloheximide; 300,000 tested, 12% active; AID 2314; cell reporter, cycloheximide protein synthesis inhibition counterscreen; max response, %; in the data active means max response mostly above about 13%, no sharp cut-off; inactive means mostly below about 14%; further: read at 38.3 µM for the half of the compounds with a filed dose; 0% is about no effect
HCMV antiviral – inhibitors of human cytomegalovirus; 410,000 tested, 4.5% active; activity change, negative = inhibition, % at 57.5 µM; HFF cells, HCMV-luciferase reporter, 72 h; hits give low values; in the data active means activity change below about -60%; inconclusive means no clear call, values can overlap the other calls; inactive means above about -39%; further: on the % scale 0 is the no-effect control and ±100 the full control effect
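Luciferase read-out from HCMV-luciferase-infected HFFs (MOI 1 PFU/cell) 72 h post infection at 37C; compounds added after 16 h cell attachment; activity normalized between buffer-only basal and Salinomycin (10uM) inhibitor controls.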
Shiga inhibitor – inhibitors of Shiga toxin in Vero cells. 290,000 tested, 9.2% active. Vero cells, Shiga toxin protein synthesis inhibition reporter. inhibition, % at 38.7 µM; in the data active means inhibition mostly above about 28%, no sharp cut-off; inactive means mostly below about 43%; further: 0% is about no effect
Pf growth 48h – inhibits P. falciparum growth in the first generation, 48 h; Potency, µM (titrated, usually from 28.7 µM), for the others: top-dose activity change, negative = inhibition, actives largely listed as inhibitors; P. falciparum luciferase growth in erythrocytes, 48 h; 310,000 tested, 5.9% active; further: potency means the concentration at half of the fitted maximal effect; on the % scale 0 is the no-effect control and ±100 the full control effect
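Erythrocytes infected with P. falciparum carrying an integrated firefly luciferase reporter (2% hematocrit, 0.1% parasitemia final) were exposed to compounds in RPMI 1640 with 0.5% Albumax at 37 C, 5% CO2. Growth inhibition was scored as reduced luminescence.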
Pf growth 96h – P. falciparum growth inhibition at 96 hour, primary screen for plastid delayed-death inhibitors; Potency, µM (titrated, usually from 28.7 µM), inactives show at the top dose activity change, negative = inhibition, usual class: inhibitors; 320,000 tested, 6.9% active; AID 504834; P. falciparum luciferase reporter growth, 96 h; further: potency means the concentration at half of the fitted maximal effect; on the % scale 0 is the no-effect control and ±100 the full control effect
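Two-generation exposure (96 h) targets delayed-death phenotype. Reporter parasites carrying integrated firefly luciferase, in red cells at 2% hematocrit and 0.05% parasitemia final, kept at 37 C, 5% CO2; luminescence loss indicates inhibition.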
The depositor's hits bear a star; ? = inconclusive; . = not tested or not shown. In the library only some 20% were active in any assay of this set; here they are far more common. Unless noted, the call rests on the fitted dose curve; in most records, active means well fitted inhibition curve with a large enough effect; inconclusive means small, poorly fitted or top-dose-only effect, or another doubt; inactive means no such curve, though single readings can be large or run the other way.

SMILES	CHX counter	HCMV antiviral	Shiga inhibitor	Pf growth 48h	Pf growth 96h
Fc1ccccc1CSc1nnc(-c2cccnc2)o1	48*	57	110*	144%	?
Oc1ccc(Nc2nc(N3CCCC3)c3ccccc3n2)cc1	-1	-66*	42	0.47µM*	7%
COc1cc(NC(=O)CSc2nc3ccccc3cc2Cc2ccccc2)cc(OC)c1	-1	?	-9	12µM*	?
S=c1[nH]c(-c2ccccc2)cn1/N=C/c1ccccc1Br	27*	59	35	?	?
CCOC(=O)c1c(NC(=O)c2cc(=O)c3cc(C)ccc3o2)sc2c1CCCC2	.	-7	.	.	.
O=C(NCc1ccc(Cl)cc1)c1cnn2ccccc12	56*	76	80*	.	1%
CCOC(=O)c1[nH]c2ccccc2c1NC(=O)c1ccc(OCC)cc1	.	38	.	.	.
COc1ccc(C(=S)NC2CCCCC2)cc1	20*	16	27	53%	41%
O=C(NCC1CCCCC1)c1ccc([N+](=O)[O-])cc1	12	10	16	141%	7%
Cc1cc(N2CCN(C)CC2)nc2ccc(NC(=O)c3cccnc3Cl)cc12	0	28	-18	.	88%
CC(C)CC(=O)Nc1nnc(CCc2ccccc2)s1	10	46	3	35%	-1%
O=C(NCc1ccco1)c1cccc(Nc2nc3ccc(Br)cc3[nH]2)c1	10	-1	0	12µM*	13µM*
Cc1cc(C)n(C(=O)c2cccc([N+](=O)[O-])c2)n1	-1	7	-4	6%	0%
COc1ccccc1CNc1ncnc2sccc12	8	-76*	10	-28%	-25%
CCOc1ccc(OCC(O)CNC2CCN(Cc3ccccc3)CC2)cc1 (configuration not stated)	-1	-64*	-32	2.6µM*	2.3µM*
Cc1ccc(CNC(=O)c2ccc3c(c2)nc(C)n3-c2cccc(F)c2)cc1	.	-77*	.	.	.
CC1Oc2ccccc2N(CC(=O)N2CCCC2)C1=O (configuration not stated)	0	-22	-11	0%	4.7µM*
COc1ccc(N2CCN(C(=O)COC(=O)COc3cccc(C(F)(F)F)c3)CC2)cc1	.	?	.	-14%	-26%
O=C(Nc1ccccc1F)c1ccc(CSc2ccccc2)o1	54*	15	63*	34%	0%
CC(C)COc1cccc(-c2cc(C(=O)Nc3ccon3)c3ccccc3n2)c1	1	7	-7	2.1µM*	-8%
CSc1ccc(-c2sc(Nc3ccccc3)n[n+]2-c2ccc(F)cc2)cc1	-1	.	8	?	35%
COc1ccc(CN(C)Cc2nc(Cc3cccc(F)c3)no2)c2cccnc12	1	-82*	-24	?	?
COC(=O)COC(=O)c1ccc(Oc2nc(OC)nc(N(C)C)n2)cc1	-1	15	43	.	-11%
CC(=O)N1C[C@H]2CON(C)[C@H]2C[C@H]1c1ccc(-c2ccccc2)cc1	.	10	.	.	.
Cc1cc(C)c(C#N)c(SCC(=O)Nc2ccccc2C(N)=O)n1	23*	84	51*	10%	-6%
SMILES	CHX counter	HCMV antiviral	Shiga inhibitor	Pf growth 48h	Pf growth 96h
CC1(C(=O)NS(=O)(=O)c2ccc(Br)cc2)CCN1C(=O)C1CCCCC1 (configuration not stated)	.	-19	.	.	.
Cc1ccc2[nH]c3c(Cl)ncnc3c2c1	20	9	9	-24%	-5%
C=CCn1c2ccccc2c2nnc(SC(CC)C(=O)Nc3sc4c(c3C#N)CCCC4)nc21 (configuration not stated)	24*	-25	7	-16%	.
CCCCc1nc2cc(C(=O)N3CCCCC3COC)ccc2o1 (configuration not stated)	35*	36	87*	46%	?
COc1ccc(CNC(=O)c2ccc3nc(C(C)C)oc3c2)cc1OC	.	8	.	.	.
Cc1c(C(=O)O)sc(S(=O)(=O)N2CCN(C(=O)CC(C)c3ccccc3)CC2)c1C(=O)O (configuration not stated)	.	-1	.	.	.
O=C(CSc1nccn1-c1cccc(Cl)c1)NC1CCCC1	-3	6	23	-13%	-8%
CCN(CC(O)COc1ccc(OCC(O)CN(CC)C2CCCCC2)cc1)C1CCCCC1 (configuration not stated)	.	-22	.	.	.

High-throughput results as filed in PubChem BioAssay.
